Source: the supplement of paper PMC6607015
Where a name gives a salt, the structure may show the parent alone.

Key:
Details in all cases: compound concentration in added solution (µM; 5 µl added to 20 µl cells): 10; 18 h
A431 [1] = assay: LBPA endosome anti-LBPA integrated intensity (sum per cell), Z-score; higher = more LBPA staining
Procedure, shortened: (§1)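 In duplicate 384-well imaging plates, 3,500 HeLa MZ or A431 cells in 20 µl per well were seeded onto 5 µl of 10 µM compound solution. The cells were incubated for 18 h, fixed in 4% PFA and stained with 6C4 anti-LBPA antibody, filipin, propidium iodide and CellTracker green before four 20× images were acquired per well. Values are AcuityXpress-normalised Z-scores of per-cell integrated LBPA or filipin intensity, obtained by MetaXpress segmentation over the whole cell or in LBPA endosomes.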

HeLa MZ [2] = assay: as above
Procedure, shortened: as §1

A431 [3] = assay: whole-cell filipin (free cholesterol) integrated intensity, Z-score; higher = more cholesterol staining
Procedure, shortened: as §1

HeLa MZ [4] = assay: as above
Procedure, shortened: as §1

A431 [5] = assay: filipin (cholesterol) integrated intensity within LBPA endosomes, Z-score; higher = more cholesterol in LBPA endosomes
Procedure, shortened: as §1

HeLa MZ [6] = assay: as above
Procedure, shortened: as §1

SMILES | LBPA endosome anti-LBPA integrated intensity (z-score) (A431 [1]) | LBPA endosome anti-LBPA integrated intensity (z-score) (HeLa MZ [2]) | whole-cell filipin (z-score) (A431 [3]) | whole-cell filipin (z-score) (HeLa MZ [4]) | filipin (z-score) (A431 [5]) | filipin (z-score) (HeLa MZ [6])
NNC(=O)c1ccncc1 [Isoniazid] | -0.56 | -1.34 | -0.938 | -1.09 | -0.477 | -0.667
C#C[C@]1(O)CC[C@H]2[C@@H]3CCC4=CC(=O)CC[C@@H]4[C@H]3CC[C@@]21CC [Norgestrel-(-)-D] | -0.501 | -0.275 | -0.421 | -0.79 | -0.478 | -0.446
Nc1ncnc2c1ncn2C1OC(COP(=O)(O)O)C(O)C1O (centres undefined) [Adenosine 5'-monophosphate monohydrate] | -0.591 | 0.12 | -0.666 | 0.0121 | -0.493 | -0.612
CC1(C)S[C@@H]2[C@H](NC(=O)Cc3ccccc3)C(=O)N2[C@H]1C(=O)O [Benzylpenicillin sodium] | -0.349 | 1.42 | -0.101 | 2.18 | -0.427 | -0.552
CC(C)(Oc1ccc(Cl)cc1)C(=O)O [Clofibric acid] | -0.512 | -0.676 | -0.43 | -0.52 | -0.514 | -0.568
CN1CCN2c3ccccc3Cc3ccccc3C2C1 (centres undefined) [Mianserine hydrochloride] | 1.6 | 1.07 | 1.17 | 0.96 | 1.16 | 1.54
CC(=O)O[C@]1(C(C)=O)CC[C@H]2[C@@H]3C=C(Cl)C4=CC(=O)CC[C@]4(C)[C@H]3CC[C@@]21C [Chlormadinone acetate] | 0.021 | 2.23 | 0.739 | 1.32 | 0.102 | 0.534
Cc1ccc(-c2cc(C(F)(F)F)nn2-c2ccc(S(N)(=O)=O)cc2)cc1 [Celecoxib] | -0.0813 | 0.702 | 0.406 | 0.113 | -0.205 | -0.22
COc1cc([S+](C)[O-])ccc1-c1nc2cccnc2[nH]1 (centres undefined) [Sulmazole] | -0.64 | -1.23 | -0.818 | -0.362 | -0.483 | -0.399
